Reference: PubChem BioAssay AID1851 (National Center for Advancing Translational Sciences (NCATS), 2009)
The whole screen tested about 16,000 compounds, of which about 2,600 (16%) were called active. Another 20% or so got no clear call; they are omitted. The call rests on the fitted dose curve; in most records, active means well fitted curve in the direction sought with a large enough effect; inconclusive means small, poorly fitted or top-dose-only effect, or effect the other way; inactive means no such curve, though single readings can be large or run the other way. The list is a sample of the results.

biological target: Cytochrome P450 2D6 (Homo sapiens) (UniProt P10635); assay: Cytochrome panel assay with activity outcomes; conditions: recombinant CYP, pro-luciferin dealkylation, luminescence, p450-cyp2d6; series mostly up to 57.1 µM
Sequence (P10635 whole entry, looked up): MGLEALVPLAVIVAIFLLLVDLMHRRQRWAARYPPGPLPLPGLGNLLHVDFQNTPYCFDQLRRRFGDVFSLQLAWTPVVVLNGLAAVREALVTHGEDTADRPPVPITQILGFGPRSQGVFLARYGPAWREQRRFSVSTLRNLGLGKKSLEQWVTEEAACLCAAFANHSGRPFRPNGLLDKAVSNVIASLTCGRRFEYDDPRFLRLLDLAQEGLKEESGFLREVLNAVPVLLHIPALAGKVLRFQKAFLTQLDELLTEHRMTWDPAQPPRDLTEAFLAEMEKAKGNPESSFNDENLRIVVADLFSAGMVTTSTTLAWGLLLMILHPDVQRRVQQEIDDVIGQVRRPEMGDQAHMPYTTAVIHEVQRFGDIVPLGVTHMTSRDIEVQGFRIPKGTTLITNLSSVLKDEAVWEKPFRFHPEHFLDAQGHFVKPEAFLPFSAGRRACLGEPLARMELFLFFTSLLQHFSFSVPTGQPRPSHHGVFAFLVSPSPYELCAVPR
On the % scale 0 is the no-effect control and ±100 the full control effect.

SMILES	activity, negative = inhibition	AC50
CCOc1ccc(N(C(C)C(=O)N/N=C(\C)c2cccc(NC(=O)c3ccccc3)c2)S(C)(=O)=O)cc1 (stereo not drawn)	–	inactive
CCCCC(=O)NC(=S)Nc1cccc(NC(=O)CC)c1	–	inactive
CN(C)C(=O)c1ccc(-c2ccc3ncnc(NCCN4CCOCC4)c3c2)cc1	–	inactive
N#Cc1ccc(-c2ccccc2)nc1SCC(=O)c1cccc(Cl)c1	–	inactive
O=C(CSc1nnnn1C1CCCC1)Nc1ccc(F)cc1	–	14.1 µM (active)
COc1ccc(COC(=O)N/N=C2/C[C@@H](O)[C@@H](O)[C@@H]3[C@@H]4C(=O)N(C(C)(C)C)C(=O)[C@H]4CC[C@H]23)cc1	19.2% [at 11.4 µM] (inactive)	–
Cc1cccc(CNc2cc(-c3ccc(N(C)C)cc3)ncn2)c1	–	inactive
O=C(O)c1ccc(C(=O)O)c(C(=O)O)c1.[NH-][C@@H]1CCCC[C@@H]1[NH-].[Pt]	7.05% [at 11.4 µM] (inactive)	–
CNc1cc(CS(=O)c2ccccc2)nc(-c2ccccc2)n1 (stereo not drawn)	–	inactive
CN(C(=O)CC(NC(=O)c1ccccc1)(c1ccccc1)c1ccccc1)c1ccccc1	–	inactive
O=C(C[N+]1(c2ccccc2)CCOCC1)c1ccccc1	-6.92% [at 11.4 µM] (inactive)	–
COc1nc(C)nc(Cl)c1NC1=NCCN1	–	inactive
CN1CCCN(S(=O)(=O)c2ccc3c(c2)OCCO3)CC1	–	inactive
CCOC(=O)N1CCN(C(=O)c2ccc3c(=O)n(-c4ccc(OC)cc4)c(=S)[nH]c3c2)CC1	–	inactive
N[C@@H](Cc1ncccn1)C(=O)O	-1.91% [at 11.4 µM] (inactive)	–
CCc1ccc(OCC(=O)NC(=S)Nc2ccc(F)cc2)c(Br)c1	–	inactive
Cn1cccc1C(=O)N1CCC[C@@]2(CCN(Cc3ccccc3)C2)C1	–	2 µM (active)
O=C(O)c1ccc(C(=O)c2ccccc2C(=O)O)cc1C(=O)O	8.1% [at 11.4 µM] (inactive)	–
O=C1c2ccccc2C(=O)N1CCSC(=S)N1CCOCC1	–	inactive
COc1ccc(CNc2ncncc2-c2cccc(NS(C)(=O)=O)c2)c(OC)c1	–	25.1 µM (active)
CCCN1C2=NCCCN2c2ccccc21	–	7.08 µM (active)

SMILES	activity, negative = inhibition	AC50
O=C(CO)N/N=C/c1ccccc1F	–	inactive
C[C@@H](C(=O)NCCc1c[nH]c2ccccc12)[C@H]1C[C@]1(C)[C@H](NC(=O)OCc1ccccc1)c1ccccc1	–	2 µM (active)
O=C1C2ON(c3ccccc3)C(c3ccncc3)C2C(=O)N1c1ccccc1 (stereo not drawn)	–	inactive
CCCC[C@H]1C(=O)N(c2ccccc2)N(c2ccc(O)cc2)C1=O	-4.48% [at 25.6 µM] (inactive)	–
O=C(NNC(=O)c1cc2cc3ccccc3nc2s1)c1cccc(C(F)(F)F)c1	–	inactive
O=C(NNC(=O)c1ccccc1-n1cccc1)c1ccc(Cl)c(Cl)c1	–	inactive
Cc1ccccc1-c1nccc(-n2ccnc2)n1	–	10 µM (active)
CCCCSc1nc(C)cc(NC(=S)Nc2ccc(OC)cc2)n1	–	inactive
CCOC(=O)c1c(NC(=O)Cn2cc([N+](=O)[O-])cn2)sc2c1CCC2	–	inactive
CCCc1cc(=O)oc2c(CN3CCOCC3)c(O)ccc12	–	2.24 µM (active)
c1cncc(-c2nc(NCCN3CCOCC3)c3ccccc3n2)c1	–	10 µM (active)
CCc1nnc(SCc2ccc(OC(C)C)cc2)n1N	–	inactive
COc1ccc(-n2c(=O)c(-c3cc(F)cc(F)c3)nc3cncnc32)cc1	–	inactive
Cc1nn2c(NCC(C)C)c3c(nc2c1-c1ccccc1)CCC3	–	inactive
Cn1c(=O)c2[nH]c(CSCc3ccccc3)nc2n(C)c1=O	-20.6% [at 11.4 µM] (inactive)	–
CC(C)OC(=O)c1cc2ccccc2oc1=O	–	inactive
Cc1ccc(NC(=O)CN2C(=O)N/C(=C/c3ccc(C)o3)C2=O)cc1	–	inactive
NC(=O)N[C@H]1NC(=O)NC1=O	–	inactive
CCOC(=O)c1sc2nc(CC(=O)OC)nc(NCc3ccc(F)cc3)c2c1C	–	25.1 µM (active)
O=S1(=O)CCN(c2ccccc2CC(c2c[nH]c3ccccc23)c2c[nH]c3ccccc23)CC1	-18% [at 11.4 µM] (inactive)	–
O=C(Oc1cccc(Br)c1)c1cccnc1	–	inactive

SMILES	activity, negative = inhibition	AC50
Cc1ccc(-n2c(O)cnc2Nc2nc(C)cc(C)n2)cc1	–	12.6 µM (active)
COc1ccc(Cc2nnc(NC(=O)Cn3cnc4c3c(=O)n(C)c(=O)n4C)s2)cc1OC	–	inactive
Cc1ccc(CCN2CC(C(=O)NC3CCCC3)CC2=O)cc1 (stereo not drawn)	–	inactive
COC(=O)C(C)Sc1nc2c(cnn2-c2ccc(C)cc2)c(=O)[nH]1 (stereo not drawn)	–	inactive
CC(=O)OCC1=C(C(=O)O)N2C(=O)[C@@H](NC(=O)CSc3ccncc3)[C@@H]2SC1	–	inactive
CC(SCc1cn2cc(Cl)ccc2n1)C(=O)O (stereo not drawn)	–	inactive
COCC(=O)N1CCC2(CC1)CCN(C(=O)Nc1cccc(F)c1)CC2	–	inactive
CC(=O)OC[C@H]1O[C@@H](O/N=C(\C)CCC(=O)OC[C@@H]2O[C@H](C#Cc3ccccc3)C=C[C@@H]2Oc2ccc(C)cc2)[C@H](OC(C)=O)[C@@H](OC(C)=O)[C@H]1OC(C)=O	–	3.98 µM (active)
CCCCCCCCCCCCCCCCCCOC[C@@H](COP(=O)([O-])OCC[N+](C)(C)C)OC	–	inactive
COCC(=O)N1CCC2(CC1)CN(C(=O)Nc1cccc(F)c1)C2	–	inactive
C=CCNC(=S)N/N=C/c1ccc(OCc2ccccc2)cc1	–	inactive
O=C(NNC(=S)NC(=O)c1cccnc1)c1ccccc1	–	inactive
C[C@@](N)(Cc1c[nH]c2ccccc12)C(=O)O	5.35% [at 11.4 µM] (inactive)	–
O=C(NCC1CCCO1)c1onc(CSc2ccccc2F)c1C(=O)O (stereo not drawn)	–	inactive
O=C(N/N=C/c1ccc(Sc2nc3ccccc3s2)c([N+](=O)[O-])c1)c1ccccn1	–	inactive
O=C(CNS(=O)(=O)c1ccc(Br)s1)N1CCC(N2CCCCC2)CC1	–	12.6 µM (active)
O=c1[nH]c2ccccc2c2ccccc12	–	inactive
CC(C)NC[C@H](O)c1ccc(NS(C)(=O)=O)cc1	–	inactive
Cc1nc(N=Nc2cc(S(=O)(=O)O)ccc2S(=O)(=O)O)c(COP(=O)(O)O)c(C=O)c1O	–	inactive
C/C(=N\Nc1nnc(C)c(=O)[nH]1)C(=O)O	–	inactive
CC(C)(C)CC(C)(C)c1cc(O)c(O)c(CN2CCCCC2)c1	-16.1% [at 11.4 µM] (inactive)	–
